Sampled rows, rich in hits. Any-hit rate of the full collection: about 1.2%.
GLA inh pH 4.5 = blocks human alpha-galactosidase A at pH 4.5; P06280; purified enzyme, 4-MU-alpha-Gal fluorescence, pH 4.5; activity change, negative = inhibition, % at 105 µM; 230,000 tested, under 10 active;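 also: 0% = full activity with enzyme and -100% = basal without enzyme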
Target sequence (P06280 whole entry, looked up): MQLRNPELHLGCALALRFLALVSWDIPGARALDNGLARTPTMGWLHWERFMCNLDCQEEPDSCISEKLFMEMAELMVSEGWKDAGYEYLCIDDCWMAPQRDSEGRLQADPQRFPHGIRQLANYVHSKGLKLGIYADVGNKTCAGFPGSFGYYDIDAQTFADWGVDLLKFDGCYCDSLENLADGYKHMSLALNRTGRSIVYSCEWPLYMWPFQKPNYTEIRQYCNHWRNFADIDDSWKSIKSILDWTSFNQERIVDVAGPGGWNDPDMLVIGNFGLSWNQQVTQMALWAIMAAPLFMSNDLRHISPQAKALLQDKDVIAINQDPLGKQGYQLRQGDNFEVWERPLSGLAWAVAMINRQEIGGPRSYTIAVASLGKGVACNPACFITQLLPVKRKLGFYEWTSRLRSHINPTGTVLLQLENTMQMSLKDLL
HttQ103 aggreg = reduces HttQ103-GFP aggregates in PC12 cells; 220,000 compounds, 1.1% hits; PC12 HttQ103-GFP aggregates, Acumen cytometry, 40 h; Potency, µM (series often up to 46.1 µM), without a hit: at the top dose activity change, negative = inhibition, hits mostly inhibitors; also: potency is read from the fitted curve at half-maximal effect; % is scaled to controls: 0 for no effect and ±100 for the full control effect; nearly all actives have a fitted effect of over 60% in size
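Huntingtin Q103 exon 1–GFP aggregates in induced PC12 cells (100 nM tebufenozide) were quantified by cytometry from lysates, with compounds dosed in titration.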
GLA spleen mod = alpha-galactosidase A (human) modulation; P06280; human spleen homogenate, 4MU-alpha-Gal fluorescence, 40 min; Potency, µM (top dose mostly 80 µM), for the others: at the top dose activity change, negative = inhibition, most hits filed as inhibitors; 240,000 compounds, 0.008% hits;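 also: potency is read from the fitted curve at half-maximal effect; 0% = enzyme with vehicle and -100% = no enzyme basal signal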
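Human spleen homogenate (1 ug) as enzyme source, 4-methylumbelliferyl-alpha-D-galactopyranoside 1 mM final, citrate/phosphate pH 5.0 with 0.01% Tween-20. Compounds 40 min at 37C, NaOH/glycine stop; fluorescence Ex 365/Em 440, Hill-fit AC50.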
HTT cytoprotect = protects HTT-Q103 PC12 cells, measured by ATP; Potency, µM (titrated, usually from 56.4 µM), inactives show cytoprotection (ATP increase), usual class: activators; 230,000 compounds, 0.14% hits; PC12 HTT-Q103 induced, cytoprotection, ATP luminescence, 40 h; also: potency is read from the fitted curve at half-maximal effect; % of control where 0% means no effect; nearly all actives have a fitted effect of over 45% in size
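Quantitative HTS on tebufenozide-induced (100 nM) PC12 cells expressing HTTQ103 exon 1–GFP; compounds tested as a concentration series; survival measured via cellular ATP.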
* hit, by the source's call; ? = inconclusive; · = no result shown; [ ] = dose if it differs, or a comment. Calls follow the shape of the dose curve; as a rule, active = well fitted curve in the direction sought with a large enough effect; inconclusive = small, poorly fitted or top-dose-only effect, or another doubt; inactive = no such curve, though single readings can be large; an effect the other way counts as inactive or inconclusive.

SMILES	GLA inh pH 4.5	HttQ103 aggreg	GLA spleen mod	HTT cytoprotect
Cc1cccc(NC(=S)N/N=C/C(C)c2ccccc2)c1C (configuration not stated)	-0.9	0.6%	-13.1%	-4.6%
Cn1c(/C=C/c2ccc([N+](=O)[O-])o2)nc2ccccc2c1=O	3.3	10µM*	1.1%	-110.5%
CC(C)=CCC/C(C)=C/CO/N=C1/C[C@@H](O)[C@@H](O)[C@@H]2[C@@H]3C(=O)N(C4CCCCC4)C(=O)[C@H]3CC[C@@H]12	·	·	10.2%[17.5 µM]	4.4%[10 µM]
COC(=O)CN(C)C(=O)CC1C(=O)NCCN1CC(C)(C)C (configuration not stated)	-11.3	?	-2.4%	1.12µM*
CN(C)/C=N/c1[nH]ncc1C#N	6.5	13.6%	-5.2%	-8.7%[10 µM]
CCN(CC)/[N+]([O-])=N/Oc1cc(O/N=[N+](\[O-])N(C)C)c([N+](=O)[O-])cc1[N+](=O)[O-]	·	·	2.9%	·
CN(C)c1ccc(-c2cncnc2NCCN2CCOCC2)cc1	·	·	0.2%	-120.0%
CCSc1nc2c(c(=O)n1Cc1ccccc1)SC(C)C2 (configuration not stated)	-15.8	28.2µM*	14.5%	5.1%
CC1CCC(C(C)C)C(OC(=O)Cn2c(-c3ccccc3)[n+](C)c3ccccc32)C1 (configuration not stated)	-3.4	11.2µM*	5.8%	-48.8%[10 µM]
Cc1ccc(NS(=O)(=O)c2cc(NC(=O)c3ccc4c(c3)NC(=O)CS4)ccc2C)c(C)c1	-14.1	?	6.2%	-21.8%
CN(Cc1ccc(Cl)cc1)C(=O)CCl	6.6	?	-3.7%	-41.1%
CC(=O)O[C@H]1CC[C@@]2(C)C(=CC[C@@H]3[C@@H]4CC[C@H](c5cc(C(F)(F)F)n(C(C)=O)n5)[C@]4(C)CC[C@@H]32)C1	·	·	·	-5.4%[10 µM]
O=C1C=CCC(/C=C/c2ccccc2)O1 (configuration not stated)	-7.1	10µM*	7.1%	·
CCn1c(Oc2ccc(F)cc2)nc2c1c(=O)n(C)c(=O)n2C	-0.3	11.2µM*	0.4%	-31.8%
CSCC[C@H](NC(=O)[C@H](CC(C)C)NC(=O)CNC(=O)[C@@H]1CCCN1C(=O)[C@H](Cc1ccccc1)NC(=O)[C@H](Cc1ccccc1)NC(=O)[C@H](CC(=O)O)NC(=O)[C@H](Cc1cnc[nH]1)NC(=O)[C@H](CCSC)NC(=O)[C@@H](N)CC(=O)O)C(N)=O	·	·	8.2%	·
O=C(O)c1cc2c([nH]c1=O)CCCC2	-11.5	-17.9%	0.0%	6.0%
COc1cc(O)c2c(c1)oc(=O)c1c3cc(O)c(O)cc3oc21	·	·	1.2%	·
CC(C)C[C@H](NC(=O)[C@@H]1CCCN1C(=O)[C@H](Cc1ccccc1)NC(=O)[C@H](C)NC(=O)[C@H](CCC(=O)O)NC(=O)[C@H](C)NC(=O)[C@H](CO)NC(=O)[C@H](CCC(=O)O)NC(=O)[C@H](CC(=O)O)NC(=O)[C@H](CCC(=O)O)NC(=O)[C@H](C)NC(=O)CNC(=O)[C@H](CC(N)=O)NC(=O)[C@@H]1CCCN1C(=O)[C@H](Cc1ccc(O)cc1)NC(=O)[C@@H](NC(=O)[C@H](CCCCN)NC(=O)[C@@H](NC(=O)[C@@H]1CCCN1C(=O)[C@@H](N)CCCNC(=N)N)C(C)C)C(C)C)C(=O)N[C@@H](CCC(=O)O)C(=O)N[C@@H](Cc1ccccc1)C(=O)O	·	·	-4.8%	·
Cn1nccc1C(=O)Oc1ccc(/C=N/NC(=O)c2ccccc2O)cc1	1.8	?	-6.8%	0.891µM*
NC(=O)c1cc2ccncc2c2ccccc12	-2.7	2.51µM*	8.0%	-1.8%[10 µM]
COc1ccc(C(=O)Nc2ccc(Cl)c(S(=O)(=O)Nc3ccccc3OC)c2)cc1	2.9	?	-2.8%	14.9%[10 µM]
COc1cccc(CN(C(=O)Cc2c[nH]c3ccccc23)C(C(=O)NC2CCCCC2)c2ccc(C)o2)c1 (configuration not stated)	-8.8	12.6µM*	-12.1%	2.4%[10 µM]
CCn1c(-c2ccc(N)cc2)nc2ccccc21	-2.5	-7.1%	11.9%	2.8%
COc1cc(/C=C/c2[nH]c(=O)[nH]c(=O)c2[N+](=O)[O-])ccc1OCCC(C)C	-3.4	?	4.2%	12.6µM*
CCCCC1C(=O)N(c2ccccc2)N(c2ccc(O)cc2)C1=O (configuration not stated)	3.2	·	-0.6%	2.24µM*
SMILES	GLA inh pH 4.5	HttQ103 aggreg	GLA spleen mod	HTT cytoprotect
O=C(Nc1nnc(C(F)(F)F)s1)c1ccc(Br)s1	0.6	5.62µM*	0.7%	·
O=[N+]([O-])c1ccc(N/N=C/c2sc(N3CCOCC3)nc2-c2ccccc2)c(S(=O)(=O)Nc2ccc(Cl)cc2)c1	-6.1	3.55µM*	1.8%	-64.1%
O=C(Nc1ccc(Cl)c(Cl)c1)Nc1nnc(CSc2ccccc2)s1	-3.8	2.82µM*	-2.7%	26.2%[10 µM]
COc1ccc(C)cc1NC(=O)c1ccccc1NS(=O)(=O)c1ccc(Cl)s1	-0.6	4.47µM*	1.4%	-71.2%
CC(C)Nc1nnc(SCC(=O)c2c(N)n(Cc3ccccc3)c(=O)n(C)c2=O)s1	-3.6	0.112µM*	-10.3%	-17.5%
CN(C)Cc1nc(-c2cn(C)c3ccccc23)no1	·	·	-3.9%	-77.7%
CCCn1c(C)nc2c(NCCCN(CCO)CCO)nc(C)nc21	-12.4	·	-3.2%	13.9%
CCC[C@@H]1CC(C(=O)NC(C2O[C@H](SC)C(OP(=O)(O)O)[C@H](O)[C@H]2O)[C@H](C)Cl)N(C)C1 (some centres not stated)	·	·	1.5%	·
Cc1cccc(C)c1NC1=NC2(CCCCC2)N=C(N)N1	-2.6	·	-16.5%	0.631µM*
CN(C)c1nc(-c2ccccn2)nnc1-c1ccccc1	-0.7	-29.1%[9.22 µM]	8.2%	-32.2%
C#CCn1c(=O)c2c(nc(/C=C/c3cccc(OC)c3)n2C)n(CCCO)c1=O	·	·	12.5%	·
O=C(Nc1ccccc1)Nc1nnc(CSCc2ccccc2Cl)s1	-4.1	?	2.9%	5.1%[10 µM]
COc1ccc(CNCc2cccc(Oc3ccccc3)c2)cc1	-4.6	2.82µM*	-10.3%	-54.3%

Bioassay records from PubChem BioAssay.
